HIV Env fusion = blocks HIV Env-driven cell-cell fusion | HeLa-JRFL Env/CEM21 cell fusion, luciferase | inhibition, % at 12.3 µM | 360,000 tested, 1.1% active | AID 651610;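 active = mean replicate inhibition score of at least 50 and every replicate individually at or above 50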;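 also: 0% = plate neutral controls and 100% = maraviroc near 300 nM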
NSD2 HMT inh = NSD2 (human) methyltransferase inhibition. O96028. NSD2 peptide methylation, AlphaScreen, 120 min. inhibition, % at 12.5 µM. 310,000 tested, 0.54% active. AID 743445; in the data active = inhibition above about 50%
Target sequence (O96028 whole entry, looked up): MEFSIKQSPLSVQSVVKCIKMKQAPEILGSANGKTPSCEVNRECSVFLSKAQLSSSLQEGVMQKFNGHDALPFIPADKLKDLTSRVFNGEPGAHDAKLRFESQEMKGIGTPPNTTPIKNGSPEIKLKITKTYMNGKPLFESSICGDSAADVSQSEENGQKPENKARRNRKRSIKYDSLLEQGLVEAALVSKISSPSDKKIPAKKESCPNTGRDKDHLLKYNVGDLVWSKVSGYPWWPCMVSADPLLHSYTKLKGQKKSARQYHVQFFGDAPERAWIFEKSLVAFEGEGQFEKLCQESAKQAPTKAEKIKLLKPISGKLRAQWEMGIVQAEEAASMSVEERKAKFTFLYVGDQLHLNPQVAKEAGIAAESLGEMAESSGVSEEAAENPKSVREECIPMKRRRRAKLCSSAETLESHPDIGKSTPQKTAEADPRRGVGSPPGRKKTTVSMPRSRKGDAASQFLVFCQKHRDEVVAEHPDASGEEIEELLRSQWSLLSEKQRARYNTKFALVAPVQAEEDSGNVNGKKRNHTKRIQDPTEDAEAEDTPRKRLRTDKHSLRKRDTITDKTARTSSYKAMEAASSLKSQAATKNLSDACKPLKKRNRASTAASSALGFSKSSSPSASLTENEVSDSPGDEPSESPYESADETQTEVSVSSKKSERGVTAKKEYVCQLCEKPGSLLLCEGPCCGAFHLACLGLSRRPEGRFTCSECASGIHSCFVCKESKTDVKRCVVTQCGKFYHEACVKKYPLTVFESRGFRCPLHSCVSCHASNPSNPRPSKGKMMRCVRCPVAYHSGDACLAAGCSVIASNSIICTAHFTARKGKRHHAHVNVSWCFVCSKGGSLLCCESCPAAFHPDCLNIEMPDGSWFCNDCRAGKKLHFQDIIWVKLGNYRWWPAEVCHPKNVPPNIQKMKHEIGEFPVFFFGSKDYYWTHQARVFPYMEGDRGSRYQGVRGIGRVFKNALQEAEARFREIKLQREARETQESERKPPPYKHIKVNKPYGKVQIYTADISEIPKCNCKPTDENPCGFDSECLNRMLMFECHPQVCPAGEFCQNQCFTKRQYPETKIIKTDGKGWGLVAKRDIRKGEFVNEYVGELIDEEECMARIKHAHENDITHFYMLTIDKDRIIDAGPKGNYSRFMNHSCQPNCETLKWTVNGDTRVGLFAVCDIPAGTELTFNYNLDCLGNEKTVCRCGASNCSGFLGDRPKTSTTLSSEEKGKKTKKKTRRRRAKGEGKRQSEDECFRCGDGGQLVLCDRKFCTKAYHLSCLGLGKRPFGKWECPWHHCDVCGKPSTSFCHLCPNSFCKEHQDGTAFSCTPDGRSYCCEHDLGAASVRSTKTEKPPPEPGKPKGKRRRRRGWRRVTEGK
PAX8 inh HTS = lowers PAX8-driven luciferase in RMG-I cells | RMG-I TPO-luciferase reporter, SteadyGlo, 24 h | inhibition, % at 12.6 µM | 360,000 tested, 1.2% active;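 active = mean replicate inhibition at least 60% with every replicate also reaching 60%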;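 also: luciferase light reporting Pax8 driven TPO promoter activity; plate controls were median of neutral control wells for no effect and mitoxantrone controls for full effect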
Glyco luc inh = blocks N-linked glycosylation in D54 reporter cells; D54 ERlucT glycosylation luciferase reporter, 24 h; percent of 100 nM tunicamycin response; reporter increase, % at 12.5 µM; 360,000 tested, 0.23% active;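 active = mean luciferase reporter signal, scaled so untreated is 0 and the glycosylation-blocking control 100, at or above a set limit in every replicate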;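 also: luciferase carries N-glycosylation sites so blocking glycosylation raises the light; 0% = median of neutral control wells and 100% = median of 100 nM tunicamycin wells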
EBV LMP1 NFkB = reduces LMP1-driven NF-kappaB luciferase signal; LMP1-induced NF-kappaB luciferase reporter cells, luminescence; inhibition, % at 12.5 µM; 350,000 tested, 0.69% active; AID 504558; in the data active = inhibition above about 41%;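 also: 0% = neutral control wells and 100% = reference inhibitor control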
Shn3 3UTR inh = Schnurri-3 reporter inhibition in Clone20 osteoblasts; Clone20 osteoblast Shn3 3'UTR firefly luciferase, 24 h; inhibition, % at 12.5 µM; 360,000 tested, 0.52% active; AID 588674;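 active = mean inhibition of at least 75% with every replicate also reaching 75%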;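 also: 0% = median of neutral control wells and 100% = pilot-screen positive control compound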
An asterisk follows results filed as active; ? = inconclusive; / = not tested or not shown; [ ] = another dose, or the depositor's remark. Most compounds without a hit are left out; they make up all but 2.8% or so of the library.

SMILES	HIV Env fusion	NSD2 HMT inh	PAX8 inh HTS	Glyco luc inh	EBV LMP1 NFkB	Shn3 3UTR inh
C=C(C(=O)c1ccccc1)C(C)C(=C)C(=O)c1ccccc1	-24.0	8.7	97.5*	-11.5	-48.4	61.9
C[C@H](CO)N1C[C@H](C)[C@H](CN(C)S(=O)(=O)c2cccs2)Oc2ccc(NC(=O)Nc3ccc(C(F)(F)F)cc3)cc2CC1=O	60.8*[16.7 µM]	/	15.4	/	/	/
Cc1cccc(C(=O)N2CCC(=O)N(C(COCc3ccccc3)Cc3ccccc3)CC2)c1 (stereo not drawn)	29.4	/	13.4	-2.0	1.9	2.1
C/C(=N\Nc1nc2ccccc2[nH]1)c1ccc(Cl)s1	-12.5	3.0	-24.2	0.5	42.9*	-2.6
O=C(Nc1ccc(CN2CCS(=O)(=O)CC2)cc1)c1ccc(C(F)(F)F)cc1	76.0*	-6.3	-1.8	-1.7	2.0	11.5
Cc1ccc(S(=O)(=O)N[C@H]2CC[C@H](CCn3cc(-c4cccnc4)nn3)O[C@H]2CO)cc1	-2.3[16.7 µM]	/	4.3	/	/	/
CCCNC(=O)Nc1ccc2c(c1)OC[C@H](C)N(CCC)C[C@H](C)[C@@H](OC)CN(C)C2=O	17.6[16.7 µM]	/	-3.7	/	/	/
C[C@@H]1CN([C@@H](C)CO)C(=O)CCCn2cc(nn2)CO[C@H]1CN(C)Cc1cccc(C(F)(F)F)c1	-15.2[16.7 µM]	/	/	/	/	/
Cc1noc(C)c1S(=O)(=O)N(C)C[C@@H]1Oc2ccc(NC(=O)Nc3cccc4ccccc34)cc2CC(=O)N([C@@H](C)CO)C[C@@H]1C	59.3*[16.7 µM]	/	-15.3	/	/	/
Nc1nc(=S)c2[nH]cnc2[nH]1	/	/	93.6*	?	84.9*	-3.8
O=C(C[C@@H]1CC[C@@H]2[C@H](COC[C@H](O)CN2C(=O)c2ccccc2)O1)NC1Cc2ccccc2C1	/	/	-10.9	/	/	/
Brc1ccc(-c2csc(N3CCOCC3)n2)cc1	-86.7	-1.2	-212.0	-1.9	-41.6	-56.6
Cc1ccc(S(=O)(=O)Nc2ccc3c(c2)C(=O)N([C@@H](C)CO)C[C@@H](C)[C@@H](CN(C)S(=O)(=O)c2cn(C)cn2)O3)cc1	-13.9[16.7 µM]	/	-64.8	/	/	/
CC(C)NC(=O)N1C[C@H]2[C@@H](c3ccccc31)[C@@H](CO)N2C(=O)C1CCCC1	/	/	6.1	/	/	/
O=[N+]([O-])c1c(Nc2ccc(O)cc2)cc(Cl)c2nonc12	-324.0	44.6	112.9*	-18.1	13.4	94.8*
CCNC(=O)C[C@H]1CC[C@@H]2[C@@H](COc3ccc(NC(=O)Nc4cccc(OC)c4)cc3C(=O)N2C)O1	58.5*[16.7 µM]	/	-15.7	/	/	/
Cc1noc(C)c1S(=O)(=O)N(C)C[C@@H]1Oc2ccc(NC(=O)NC3CCCCC3)cc2CC(=O)N([C@H](C)CO)C[C@@H]1C	77.8*[16.7 µM]	/	2.8	/	/	/
O=C(C[C@H]1C=C[C@H](NC(=O)C2CC2)[C@H](CO)O1)NCc1ccccc1Cl	-9.4[16.7 µM]	/	-3.5	/	/	/
C=CCN=C1NN=C(c2cc(C)n(CC=C)c2C)CS1	45.7	/	15.1	-18.2	53.1*	71.9
CO[C@H]1CN(C)C(=O)c2cc(NC(=O)C3CC3)ccc2OC[C@H](C)N(C(=O)c2cccnc2)C[C@H]1C	30.3[16.7 µM]	/	/	/	/	/
Cc1nc2ccccc2n1Cc1ccc(Cl)cc1	12.9	/	20.5	-4.8	1.8	88.0*
COCCNC(=S)N(C)[C@H]1C[C@H]2c3[nH]c4cccc(-c5ccccc5)c4c3CCN2C(=O)[C@H]1[C@H](C)O	58.7*	/	0.0	/	/	/
COc1cc2c(cc1OC)C(c1ccccc1)N(C(=O)c1cccc(S(C)(=O)=O)c1)CC2 (stereo not drawn)	-70.1	1.2	-0.6	66.9*	-24.9	-32.6
CCCCCCCCN1C(=O)[C@H](CC(=O)NCc2cccc3ccccc23)C[C@@]2(C(=O)OC)CC(C)(C)CC=C12	57.8*	/	26.0	/	/	/
COc1ccc(OCCCC(=O)NC(C)c2ccccc2)cc1 (stereo not drawn)	/	-54.4	/	-0.6	7.7	2.3
SMILES	HIV Env fusion	NSD2 HMT inh	PAX8 inh HTS	Glyco luc inh	EBV LMP1 NFkB	Shn3 3UTR inh
COc1ccc(-c2cc3nc(CCl)[nH]c(=O)c3s2)cc1	32.3	-6.5	17.0	-15.8	49.2*	9.9
COc1ccc2c3c([nH]c2c1)[C@H](CO)N(Cc1nccs1)CC31CN(C(=O)C2CCCC2)C1	/	/	10.5	/	/	/
CC(C)NC(=O)Nc1ccc2c(c1)C(=O)N([C@@H](C)CO)C[C@@H](C)[C@H](CN(C)Cc1ccc(C(=O)Nc3ccccc3N)cc1)O2	/	/	0.8	/	/	/
CS(=O)(=O)Nc1ccc2c(c1)[C@H]1C[C@@H](CC(=O)NCc3ccc(-c4ccccc4)cc3)O[C@@H](CO)[C@H]1O2	/	/	6.9	/	/	/
COc1ccccc1S(=O)(=O)N(C)C[C@@H]1OCc2ccccc2-c2c(n(C)c3ccccc23)C(=O)N([C@H](C)CO)C[C@@H]1C	32.2[16.7 µM]	/	21.4	/	/	/
C[C@H]1CN([C@@H](C)CO)C(=O)c2cccc(NC(=O)Nc3cccc4ccccc34)c2O[C@H]1CN(C)CC1CC1	/	/	89.6*	/	/	/
CCCOc1ccc(Cn2cnc3ccccc32)cc1	60.1*	1.1	/	-5.2	7.6	70.5
CC(C)Nc1ccc(C(CC(N)=O)NC(=O)Cc2ccc(Cl)cc2)cc1[N+](=O)[O-] (stereo not drawn)	8.9	/	24.6	41.0*	21.2	15.3
CC(=O)c1cc(C)ccc1OC(=O)CCN1C(=O)C2C3c4ccccc4C(c4ccccc43)C2C1=O (stereo not drawn)	14.1	-0.6	/	-0.2	15.3	0.7
Cc1noc(C)c1NC(=O)N(C)C[C@@H]1Oc2c(NS(=O)(=O)c3ccc(F)cc3)cccc2C(=O)N([C@H](C)CO)C[C@H]1C	21.9[16.7 µM]	/	-16.1	/	/	/
CC[C@H]1OC(=O)[C@H](C)[C@@H](O[C@H]2C[C@@](C)(OC)[C@@H](O)[C@H](C)O2)[C@H](C)[C@@H](O[C@@H]2O[C@H](C)C[C@H](N(C)C)[C@H]2O)[C@](C)(O)C[C@@H](C)C(=NOCOCCOC)[C@H](C)[C@@H](O)[C@]1(C)O	/	/	18.2	0.6	53.7*	4.2
CN(C)c1cccc(C(=O)N/N=C/c2ccccc2F)c1	4.9	10.8	34.2	-18.6	43.8*	40.1
COc1ccc(-c2cc3nc[nH]c(=O)c3s2)cc1	-91.4	/	/	-5.9	-8.9	-34.1
CC(/C=N/n1c(-c2ccccn2)n[nH]c1=S)=C\c1ccccc1	-8.5	-2.1	-13.3	1.0	/	/
C[C@H](NC(=O)C[C@@H]1C=C[C@@H](NC(=O)C2CCOCC2)[C@H](CO)O1)c1ccccc1	-19.7[16.7 µM]	/	-15.1	/	/	/
COc1ccc2c(c1)CCc1c(C(=O)NCCc3ccc(OC)c(OC)c3)noc1-2	59.2*	-2.3	/	-1.0	3.0	17.1
C[C@H](CO)N1C[C@H](C)[C@H](CN(C)Cc2ccccc2)Oc2cc(C#Cc3ccccn3)ccc2S1(=O)=O	3.3[16.7 µM]	/	/	/	/	/
CN(C)c1cccc(C(=O)Nc2cc(C(F)(F)F)ccc2-n2cnc3ccccc32)c1	/	-0.3	81.3*	-1.4	-6.7	-20.5

Source: PubChem BioAssay (Broad Institute)
